Inconclusive results are not listed. Activity calls are given as the source filed them. The call rests on the fitted dose curve; in most records, active means well fitted curve in the direction sought with a large enough effect; inconclusive means small, poorly fitted or top-dose-only effect, or another doubt; inactive means no such curve, though single readings can be large; an effect the other way counts as inactive or inconclusive.
Tests used:
[1] = qHTS to identify inhibitors of the type 1 interferon - major histocompatibility complex class I in skeletal muscle: primary screen against the NCATS LOPAC collection (AID 1347405);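 further: human myoblasts with HiBiT tag on endogenous HLA-B stimulated by IFN-beta; lytic HiBiT luminescence reporting HLA-B protein level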
Method in brief: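 First, engineered myoblasts carrying HLA-B-HiBiT were seeded in medium lacking dexamethasone with 4 ng/ml IFN-beta. After 1 hr, compounds were pinned in (top 46 uM final, 7 points). After 24 hrs at 37 C, luminescence was measured following 10 min lysis.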

[2] = qHTS for inhibitors of adenylyl cyclases using a fission yeast platform: a pilot screen against the NCATS LOPAC library (AID 1347410)
Method in brief: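 Fission yeast qHTS: CHP2027 cells (AC9-GNAS-PDE4D2, fbp1-GFP), 5x10^6 cells/mL working density, EMM + His/Lys/Ura; LOPAC at up to 57 µM final; 18 h dark, 30C; GFP by laser cytometry. DPI positive control, DMSO vehicle.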

[3] = qHTS to identify inhibitors of the type 1 interferon - major histocompatibility complex class I in skeletal muscle: primary screen against the NCATS Mechanism Interrogation Plate v5.0 (MIPE) Libary (AID 1347411); further: nearly all actives have a fitted effect of over 65% in size
Method in brief: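 Seed engineered human myoblasts (HLA-B HiBit) in medium without dexamethasone containing 4 ng/ml IFN-beta; after 1 hr add compound titrations (top 46 uM final). Incubate 24 hrs at 37 C, lyse 10 min with HiBiT reagent, read luminescence.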

[4] = target: Protein phosphatase 1D (Homo sapiens) (UniProt O15297); assay: RapidFire Mass Spectrometry qHTS Assay for Modulators of WT P53-Induced Phosphatase 1 (WIP1) (AID 1347424); further: series mostly up to about 63 µM
Chain of Protein phosphatase 1D (Homo sapiens) (O15297 whole entry, looked up): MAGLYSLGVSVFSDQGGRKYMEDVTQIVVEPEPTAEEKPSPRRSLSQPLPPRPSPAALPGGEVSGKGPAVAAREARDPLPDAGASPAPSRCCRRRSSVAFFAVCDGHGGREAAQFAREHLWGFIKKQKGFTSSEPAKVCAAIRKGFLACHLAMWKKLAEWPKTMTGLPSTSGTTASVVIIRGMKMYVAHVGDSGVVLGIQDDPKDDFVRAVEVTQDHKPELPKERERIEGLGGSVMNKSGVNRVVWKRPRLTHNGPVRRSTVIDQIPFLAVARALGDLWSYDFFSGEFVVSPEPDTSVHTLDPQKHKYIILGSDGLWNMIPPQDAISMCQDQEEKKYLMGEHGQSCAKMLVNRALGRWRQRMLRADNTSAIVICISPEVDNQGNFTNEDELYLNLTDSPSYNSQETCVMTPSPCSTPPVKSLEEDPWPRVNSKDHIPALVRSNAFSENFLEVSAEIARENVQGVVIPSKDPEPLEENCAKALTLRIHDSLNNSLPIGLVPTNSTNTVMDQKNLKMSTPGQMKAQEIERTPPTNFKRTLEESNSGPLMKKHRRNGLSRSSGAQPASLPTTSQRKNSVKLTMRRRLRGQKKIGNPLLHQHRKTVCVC
Method in brief: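 RapidFire MS readout of dephosphorylated VEPPL-S-QETFS product, with 1 uM isotope-labelled peptide standard. Reaction: 10 nM WIP1, 2 uM phosphopeptide substrate, 5 min, room temperature, after 1 h compound preincubation; stopped with 0.5% formic acid.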

[5] = target: Protein phosphatase 1D (Homo sapiens) (UniProt O15297); assay: Rhodamine-PBP qHTS Assay for Modulators of WT P53-Induced Phosphatase 1 (WIP1) (AID 1347425)
Method in brief: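 Read-out: Rhodamine-PBP fluorescence (ex 525/em 598 nm) for released Pi, read each minute for 11 min after adding 10 uM VEPPL-pS-QETFS; signal taken as f1 minus pre-substrate f0. Enzyme 5 nM WIP1 with 1 hr room-temperature compound preincubation.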

[6] = target: Single-stranded DNA cytosine deaminase (Homo sapiens) (UniProt Q9GZX7); assay: Validation qHTS assay for inhibitors of Activation Induced Cytidine Deaminase (AID): AID signal (AID 1347429)
Chain of Single-stranded DNA cytosine deaminase (Homo sapiens) (Q9GZX7 whole entry, looked up): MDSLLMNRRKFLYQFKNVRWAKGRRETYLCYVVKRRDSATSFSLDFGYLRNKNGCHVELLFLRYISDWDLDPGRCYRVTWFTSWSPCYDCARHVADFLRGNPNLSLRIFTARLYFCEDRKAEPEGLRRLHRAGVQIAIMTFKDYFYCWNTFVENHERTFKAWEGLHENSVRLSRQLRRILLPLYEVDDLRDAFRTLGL
Method in brief: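 Steps: dispense AID with UDG; pin-transfer compound up to 114 uM final; add DJC20/DJC23 substrate and hold 4 hr at room temperature; add NaOH, hold 30 min; read FRET signal (540/590 nm).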

[7] = target: Calcium and integrin-binding protein 1 (Homo sapiens) (UniProt Q99828); assay: Validation qHTS for Identification of Calcium Integrin Binding protein 1 (CIB1) Competitor (AID 1508618)
Chain of Calcium and integrin-binding protein 1 (Homo sapiens) (Q99828 whole entry, looked up): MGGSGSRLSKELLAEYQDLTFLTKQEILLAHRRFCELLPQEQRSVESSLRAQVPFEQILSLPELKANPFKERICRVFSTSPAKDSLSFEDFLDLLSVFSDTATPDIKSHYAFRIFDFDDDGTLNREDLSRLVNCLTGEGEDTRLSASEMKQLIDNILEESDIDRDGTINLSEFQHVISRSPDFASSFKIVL
Method in brief: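 CIB1-GST (1 uM final) in 5 mM HEPES pH 7.4, 125 mM NaCl, 5 mM CaCl2, 0.01% Tween20 was preincubated 15 min at room temperature with compound (up to 114 uM), then FITC-alphaIIb peptide (100 nM) added for 15 min; fluorescence polarization read.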

[8] = target: Calcium and integrin-binding protein 1 (Homo sapiens) (UniProt Q99828); assay: Primary qHTS for Identification of Calcium Integrin Binding Protein 1 (CIB1) Competitor (AID 1508620);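 further: GST tagged CIB1 binding a fluorescein labelled alphaIIb integrin peptide tracer; top concentration of the series differs between compounds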
Method in brief: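 Fluorescence polarization competition: GST-tagged CIB1 (1 uM final) preincubated with compound 15 min at room temperature, then FITC-labelled alphaIIb peptide (100 nM final) added. After 15 min at room temperature, polarization read at Ex 480/Em 540.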

[9] = Validation qHTS assay for inhibitors of Activation Induced Cytidine Deaminase (AID): UDG Counterscreen signal (AID 1347427)
Method in brief: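 Fluorescence at 560 nm excitation, 665 nm emission reports UDG signal after 250 mM NaOH (2x) addition and 30 min. Enzymes (AID 1 uM, UDG 2 U/mL, at 4/3x) preincubated 10 min with compound, then 4 h with 4x 250 nM DJC20/DJC23 substrate at room temperature.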

[10] = Counterscreen qHTS for small molecule stabilizers of the endoplasmic reticulum resident proteome: GLuc-NoTag assay (AID 1508627);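 further: SH-SY5Y cells given compound then 100 nM thapsigargin to empty ER calcium; series mostly up to about 76 µM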
Method in brief: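 Counterscreen line: SH-SY5Y-GLuc-NoTag. Seed, 5 h; compound, 19 h; thapsigargin 100 nM, 4 h; 37C/5% CO2. Readout: secreted GLuc luminescence, coelenterazine 0.07x final, no lysis.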

[11] = Primary qHTS for inhibitors of La Crosse Virus (LACV) - induced cell death in SH-SY5Y cells (AID 1508616);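 further: top concentration of the series differs between compounds; higher means more rescue of cells from virus-induced death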
Method in brief: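 SH-SY5Y, 6000 cells/well; cpd via pin tool in DMSO; LACV 0.01 MOI; 6 d 37C 5% CO2; ATPLite, 5 min RT; luminescence normalized to ±virus DMSO controls.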

[12] = qHTS to identify inhibitors of the type 1 interferon - major histocompatibility complex class I in skeletal muscle: primary screen against the NCATS Pharmaceutical Collection (AID 1347407);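 further: luminescence of HiBiT knocked into endogenous HLA-B as interferon-induced MHC class I level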
Method in brief: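 Luminescence from HiBiT-tagged endogenous HLA-B*08:01 served as the read-out of IFN-beta-induced MHC class I in CRISPR-engineered C25cl48 myoblasts. Cells received 4 ng/ml IFN-beta plus compound (high final 46 uM, […]) for 24 h.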

Measured: Potency

COc1ccccc1OCC(O)CN1CCN(CC(=O)Nc2c(C)cccc2C)CC1 (centres undefined)
not listed: [9] | [10] | [11] | [12]
inactive: all other assays above

CC12CC3CC(C)(C1)CC(N)(C3)C2
not listed: [11] | [12]
inactive: all other assays above

CCC1(C)CC(=O)NC1=O (centres undefined)
not listed: [10] | [12]
inactive: all other assays above

NCCCCCC(=O)O
not listed: [10] | [12]
inactive: all other assays above

Clc1ccc(C(c2ccccc2Cl)C(Cl)Cl)cc1 (centres undefined)
not listed: [3] | [9] | [10] | [11]
inactive: all other assays above

CCc1cccc2c3c([nH]c12)C(CC)(CC(=O)O)OCC3 (centres undefined)
not listed: [3] | [9] | [10] | [12]
inactive: all other assays above

COc1cc2nc(N3CCN(C(=O)C4COc5ccccc5O4)CC3)nc(N)c2cc1OC (centres undefined)
not listed: [3] | [10] | [12]
inactive: all other assays above

Nc1c2c(nc3ccccc13)CCCC2
not listed: [9] | [10] | [12]
inactive: all other assays above

CC(C)(Oc1ccc(C2CC2(Cl)Cl)cc1)C(=O)O (centres undefined)
not listed: [10] | [11] | [12]
inactive: all other assays above

CC(C)C(=O)Nc1ccc([N+](=O)[O-])c(C(F)(F)F)c1
not listed: [9] | [10] | [11] | [12]
inactive: all other assays above

CN(C)CCCN1c2ccccc2CCc2ccc(Cl)cc21
inactive: [1] | [2] | [3] | [4] | [5] | [6]

O=C1N(c2ccccc2)c2ccccc2C1(Cc1ccncc1)Cc1ccncc1
not listed: [9] | [10] | [12]
inactive: all other assays above

From PubChem BioAssay (NCATS)
